Consider 25 compounds from PubChem BioAssay AID504378 (National Center for Advancing Translational Sciences (NCATS), 2011).

Inconclusive results are not listed. Calls of active or inactive are those of the source. Calls follow the shape of the dose curve; as a rule, active = well fitted curve in the direction sought with a large enough effect; inconclusive = small, poorly fitted or top-dose-only effect, or another doubt; inactive = no such curve, though single readings can be large or run the other way.

The nature of this assay: qHTS Assay for Compounds Blocking the Interaction Between CBF-beta and RUNX1 for the Treatment of Acute Myeloid Leukemia: SAR for Probe with Orthogonal Assay. The following applies: ME-1 cells viability, ATPlite luminescence, 48 h; series mostly up to 82.4 µM. From the text: NIH Chemical Genomics Center [NCGC] NIH Molecular Libraries Probe Production centers Network [MLPCN] MLPCN Grant: X01MH083259-01 Assay Submitter (PI): Paul Liu NCGC Assay Overview: Core Binding Factor (CBF) abnormalities are associated with 20-25% of all acute myeloid leukemias (AML), of which 5-10% are further sub classified as acute myelomonocytic leukemia with eosinophilia, also known as M4Eo in the FAB classification scheme. This subtype of leukemia is usually associated with chromosome 16 inversion (p13:q22). Chromosome 16 inversion results in formation of the fusion oncogene CBFB-MYH11, which encodes the fusion protein CBF-beta-SMMHC. […] It has been hypothesized that the interference of CBF-beta and RUNX1 binding could have therapeutic implications for patients with CBF mediated leukemias. We developed a CBF-beta and RUNX1 binding assay in AlphaScreenTM format and optimized it for high throughput screening to search for inhibitors. The goal of this project is to screen MLPCN's compound collection (MLSMR) for identifying the inhibitors of the interaction between CBF-beta and RUNX1 proteins as research probes. If these probes work well in the animal models, the ultimate goal of this project is to development a new drug treatment for this disease. This assay can not be used to assess how apparent inhibitors interfere with protein binding, and whether inhibitors specifically bind to either protein. Disruption of this protein-protein interaction, through any mechanism, is the intended target activity. The present data set was run to confirm the activity of hits from the primary screen using an orthogonal assay technology for measuring protein-protein interaction disruption.
NCGC Assay protocol: ME-1 suspension cells were grown in T225 flasks to 80% density under a standard cell culture condition (ATCC) using Dulbecco's Modified Eagle Medium (DMEM) + 10% fetal bovine serum, harvested in OPTI-MEM (phenol free) + 10% FBS. Seeded at 500 cells/well in 5uL medium into 1536-well white solid-bottom plates using Multidrop Combi dispenser, and incubated the plates at 37 C with 5% CO2 and 95% humidity for 2 hours prior to pinning compound. Subsequently, 23 nL/well compound solutions or DMSO controls were dispensed to the assay plates via a pintool workstation. Plates were then transferred to 37 C with 5% CO2 and 95% humidity for 48 hours, and then ATP content was measured following the addition of 4uL/well of ATPlite reagent and a 20 min incubation on a ViewLux plate reader. Keywords: MLSMR, MLPCN, NIH Roadmap, qHTS, NCGC, Core binding factor, CBF, CBF-beta, Acute myeloid leukemia
Background: qHTS replaces the single test concentration by a dilution series.
For the compound `N[C@@H](CCC(=O)O)C(=O)Nc1ccc(Cl)cc1C(=O)c1ccc[nH]1`, the compound was classed as inactive. In the case of `O=C(c1ccc[nH]1)c1cc(Cl)ccc1NC(=O)[C@@H]1CCCN1`, the result was inactive. In the case of `NCC(=O)Nc1ccc(Cl)cc1C(=O)c1ccc[nH]1`, the compound was called inactive.

As to `N[C@@H](CO)C(=O)Nc1ccc(Cl)cc1C(=O)c1ccc[nH]1`, the compound was called inactive. The same measure for `CCC(=O)Nc1ccc(Cl)cc1C(=O)c1ccc[nH]1`: “inactive”; for `CNCC(=O)Nc1ccc(Cl)cc1C(=O)c1ccc[nH]1`: “inactive”. Consider `CC(C)[C@H](N)C(=O)Nc1ccc(Cl)cc1C(=O)c1ccc[nH]1`, for which the compound was called inactive. For `C[C@@H](N)C(=O)Nc1ccc(Cl)cc1C(=O)c1ccc[nH]1`, the compound was classed as inactive. Turning to `CC(C)(N)C(=O)Nc1ccc(Cl)cc1C(=O)c1ccc[nH]1`, the result was inactive. Take `N[C@@H](Cc1ccccc1)C(=O)Nc1ccc(Cl)cc1C(=O)c1ccc[nH]1`: the compound was classed as inactive. As for `NCCCC[C@H](N)C(=O)Nc1ccc(Cl)cc1C(=O)c1ccc[nH]1`, the compound was classed as inactive. For `N[C@H](Cc1ccccc1)C(=O)Nc1ccc(Cl)cc1C(=O)c1ccc[nH]1`, the result was inactive.

`CNCc1nc(-c2ccc[nH]2)c2cc(Cl)ccc2n1`: the compound was classed as inactive. Consider `NCCCCC(=O)Nc1ccc(Cl)cc1C(=O)c1ccc[nH]1`, for which the result was inactive. The same measure for `Nc1ccc(Cl)cc1C(=O)c1ccc[nH]1`: “inactive”. Consider `NCCC(=O)Nc1ccc(Cl)cc1C(=O)c1ccc[nH]1`, for which the result was inactive. For the compound `NC(=O)C[C@H](N)C(=O)Nc1ccc(Cl)cc1C(=O)c1ccc[nH]1`, the call was inactive.

For the compound `N[C@H](C(=O)Nc1ccc(Cl)cc1C(=O)c1ccc[nH]1)c1ccccc1`, the outcome was inactive. The same measure for `N[C@@H](CC(=O)O)C(=O)Nc1ccc(Cl)cc1C(=O)c1ccc[nH]1`: “inactive”. Turning to `NC(N)=NCCC[C@H](N)C(=O)Nc1ccc(Cl)cc1C(=O)c1ccc[nH]1`, the compound was classed as inactive. For the compound `C[C@H](N)C(=O)Nc1ccc(Cl)cc1C(=O)c1ccc[nH]1`, the compound was classed as inactive. The same measure for `CN(C)CC(=O)Nc1ccc(Cl)cc1C(=O)c1ccc[nH]1`: “inactive”. The same measure for `NCCCC(=O)Nc1ccc(Cl)cc1C(=O)c1ccc[nH]1`: “inactive”. Turning to `CC(=O)Nc1ccc(Cl)cc1C(=O)c1ccc[nH]1`, the compound was called inactive. The same measure for `CCc1sc(N)nc1-c1ccc(OC)cc1`: “inactive”.
